HUVEC tox TNFa – HUVEC cytotoxicity counter-screen, TNF alpha stimulated; AID 848; cell count reduction, % at 2 µM; hit rate 0.17% among 93,000; HUVEC TNFalpha-stimulated, Hoechst cell count, imaging;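 active = cell count reduction exceeding the screen mean by over 5 SD, scaled to untreated wells per plate, cut at about 78% in these data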;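 note: cells counted after 24 h of TNF alpha exposure following the 1 h pretreatment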
cytoskel mod – modifiers of cytoskeleton assembly; HUVEC TNFa F-actin phalloidin imaging, high content; inhibition, % at 2 µM; hit rate 0.18% among 91,000; AID 836;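 active = inhibition above the batch mean plus 3 SD and confirmed as a hit by visual image inspection, cut at about 30% in these data, passing the limit was not always enough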
E-sel TNF inh – blocks E-selectin expression induced by TNF alpha | HUVEC TNFa-induced E-selectin immunofluorescence, high content | inhibition, % at 2 µM | hit rate 0.71% among 120,000;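 active = inhibition above the batch mean plus 3 SD, and confirmed as a hit on visual image review, cut at about 43% in these data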
VCAM1 TNFa inh – reduces TNF alpha induced VCAM1 expression in HUVEC | HUVEC TNFa-induced VCAM-1 immunofluorescence, high-content imaging | inhibition, % at 2 µM | hit rate 0.48% among 95,000 | AID 802;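 active = inhibition above the batch mean plus 3 SD, with images confirmed as a hit by eye, cut at about 37% in these data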
Numbers stand for hits. Most compounds without a hit are left out; they make up all but 1.1% or so of the library.

`CN1C2CCC1/C(=C/c1ccccn1)C(=O)/C2=C\c1ccccn1` gave E-sel TNF inh 96.
C=CCn1c(=O)c(C=Nc2c(OC)cccc2[N+](=O)[O-])c(O)n(CCCC)c1=O was read as E-sel TNF inh inactive.
Screening CCOC(=O)C1(CCOc2ccccc2)CCN(Cc2ccc(C)s2)CC1 returned E-sel TNF inh inactive.
For CN1CCc2nc(N)c(C#N)c(-c3ccccc3)c2C1 the results were HUVEC tox TNFa inactive, cytoskel mod inactive, E-sel TNF inh inactive and VCAM1 TNFa inh inactive.
Screening O=S1(=O)CCN(CCc2c[nH]c3ccccc23)CC1 returned E-sel TNF inh 100.
Screening COc1ccc(CCNCc2ccc(SC)cc2)cc1 returned HUVEC tox TNFa inactive, cytoskel mod inactive and VCAM1 TNFa inh inactive.
CC(c1ccccc1F)n1cc(C(=O)Nc2ccc3nc[nH]c3c2)nn1 (stereo not given) was read as HUVEC tox TNFa 80, cytoskel mod inactive and VCAM1 TNFa inh inactive.
COc1cc2c3c(c1OC)-c1cc(O)ccc1CC3NCC2 (stereo not given) was read as HUVEC tox TNFa inactive, cytoskel mod inactive, E-sel TNF inh inactive and VCAM1 TNFa inh 44.
For CCN1CCN(Cc2ccccc2C)CC1 the results were E-sel TNF inh 95.
`O=C(Nc1nc(-c2ccccc2)c(-c2ccccc2)s1)c1ccc(S(=O)(=O)N(CCCl)CCCl)cc1` gave E-sel TNF inh 60.
`CC1CN(c2cc([N+](=O)[O-])ccc2Cl)CC(C)N1` (stereo not given) gave E-sel TNF inh 100.
`O=C1C2CCCN2C(c2cccnc2)N1c1ccc(Cl)c(Cl)c1` (stereo not given) gave HUVEC tox TNFa inactive, cytoskel mod inactive, E-sel TNF inh inactive and VCAM1 TNFa inh 75.
`CCCCCc1nc2c(c(=O)c3ccccc3n2C)c(=O)n1C1CCCCCC1` gave E-sel TNF inh inactive.
`COC(=O)C[C@]1(C(=O)OC)CN(C#N)N(c2ccc(Cl)cc2)C12c1ccccc1-c1ccccc12` gave cytoskel mod inactive, E-sel TNF inh 89 and VCAM1 TNFa inh 100.
CCN1CCN(Cc2cc(Br)cc(OC)c2O)CC1 was read as HUVEC tox TNFa inactive, cytoskel mod inactive, E-sel TNF inh inactive and VCAM1 TNFa inh inactive.
`O=C(COc1ccccc1)N1CCN(CC(O)COc2ccccc2)CC1` (stereo not given) gave HUVEC tox TNFa inactive, cytoskel mod 35 and VCAM1 TNFa inh inactive.
Cn1cccc1/C=C1/C(=O)NC(=O)N(Cc2ccccc2)C1=O was read as E-sel TNF inh 61.
CCCCCc1nc2ccccc2c(=O)n1-c1ccc(Cl)cc1[N+](=O)[O-] was read as HUVEC tox TNFa inactive, cytoskel mod inactive, E-sel TNF inh inactive and VCAM1 TNFa inh inactive.
`COC(=O)C(O)(c1ccc(N(C)C(=O)OC(C)C)cc1)C(F)(F)F` (stereo not given) gave HUVEC tox TNFa inactive, cytoskel mod inactive, E-sel TNF inh inactive and VCAM1 TNFa inh inactive.
For CCCC(=O)c1c(O)[nH]c(=O)[nH]c1=O the results were HUVEC tox TNFa inactive, cytoskel mod inactive, E-sel TNF inh inactive and VCAM1 TNFa inh inactive.
O=C(c1cccn2c(=O)c3ccc(Cl)cc3nc12)N1CCC2(CC1)OCCO2 was read as HUVEC tox TNFa inactive, cytoskel mod inactive, E-sel TNF inh inactive and VCAM1 TNFa inh inactive.
Screening Cc1oc(-c2cccs2)nc1CSCC(=O)N1CCC2(CC1)OCCO2 returned HUVEC tox TNFa inactive, cytoskel mod inactive, E-sel TNF inh 67 and VCAM1 TNFa inh inactive.
CCCC12CN3CCN(CC(C3)/C1=N\NC(=O)c1ccncc1)C2 was read as E-sel TNF inh inactive.
`CCC(=NCCc1c[nH]c2ccccc12)c1c(O)n(C)c(=O)n(C)c1=O` gave HUVEC tox TNFa inactive, cytoskel mod inactive, E-sel TNF inh inactive and VCAM1 TNFa inh inactive.
For CN1C(=O)N(C)C(=O)C2(Cc3ccccc3N3CCOCC32)C1=O (stereo not given) the results were HUVEC tox TNFa inactive, cytoskel mod inactive, E-sel TNF inh inactive and VCAM1 TNFa inh 66.
Screening CCN1CCN(Cc2ccc(C)cc2)CC1 returned E-sel TNF inh 95.
Screening Cc1ccc(N2C(=O)NC(=O)C3(Cc4ccccc4N4CCN(c5ccccc5)CC43)C2=O)cc1 (stereo not given) returned HUVEC tox TNFa inactive, cytoskel mod inactive, E-sel TNF inh inactive and VCAM1 TNFa inh inactive.
For O=C(O)c1c[nH]c2ccc(S(=O)(=O)N(CCCl)CCCl)cc12 the results were HUVEC tox TNFa inactive, cytoskel mod inactive and VCAM1 TNFa inh inactive.
`CCOC(=O)N(c1ccccc1)P1(=S)OCCO1` gave HUVEC tox TNFa inactive, cytoskel mod inactive, E-sel TNF inh 79 and VCAM1 TNFa inh inactive.
Screening Cc1cccc(-n2c(O)c(C)c(=O)[nH]c2=S)c1 returned E-sel TNF inh inactive.

From PubChem BioAssay
